Common to all, as to assay: NCI-60 one-dose screen, 48 h (100 = growth as untreated, 0 = no growth, -100 = all killed)
What all share (settings): 10 µM unless noted

Test [1] has as its system SR leukemia.
Test [2] relates to RPMI-8226 leukemia.
Test [3] has as its system OVCAR-8 ovarian.
For test [4], the system named is OVCAR-5 ovarian.
Test [5] concerns OVCAR-4 ovarian.
Test [6] relates to SK-OV-3 ovarian.
For test [7], the system named is IGROV1 ovarian.
For test [8], the system named is OVCAR-3 ovarian.
Test [9] has as its system HS 578T breast.
For test [10], the system named is NCI/ADR-RES ovarian.

The structures appear in SMILES notation. About 83,000 compounds went through this panel and 20% of them were active in at least one assay; those are over-represented in the sample as a whole.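 48-hour exposure, single concentration, 96-well plates; percent growth endpoint where 0 means no net growth. Active: below 10.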 Values without a mark were called inactive. Calls of active or inactive are those of the source.

As to `c1ccc2c(-c3nccs3)c[nH]c2c1`, the growth is 86% in [1]; 104% in test [2]; 106% in [3]; 97.3% in test [4]; 110% in test [5]; 99.7% in test [6]. For the same compound, the growth in test [7] was 101%; in [8], 103%; in test [9], 98.3%; in test [10] it was 103%.
Turning to `CCOC(=O)Nc1ccc(-c2ccc3c(c2)NC(=O)/C3=C\c2ccc[nH]2)cc1`, the growth in test [1] is 19.3%; in [2], 100%; in test [3], 105%; in [4] it was 72.8%; in test [5] it was 45%; in [6], 91%. Moreover, the growth in test [7] is 94.1%; in test [8] it was 106%; in [9], 106%; in [10], 102%.
For the compound `O=C1c2ccc3c4c(ccc(c24)C(=O)N1CCCNCc1ccccc1Cl)C(=O)N(CCCNCc1ccccc1Cl)C3=O`, the growth was -34.4% (active) in [1]; -28.9% (active) in test [2]; -38.3% (active) in test [3]; -39.2% (active) in test [4]; -96.6% (active) in test [5]; 28.3% in test [6]. Also, the growth in [7] is -34.1% (active); in test [8], -64.4% (active); in test [9] it was -22.9% (active); in [10], -12.3% (active).
For `CC1(C)CC[C@]23CC[C@]4(C)[C@H](CC[C@@H]5[C@@]6(C)CCCNC(C)(C)[C@@H]6CC[C@]54C)[C@H]2[C@H]1OC3`, the growth in test [1] is -30.2% (active); in test [2], -29.7% (active); in test [3], -45.6% (active); in test [4], 8.55% (active); in [5] it was -51.2% (active); in [6] it was 75.8%. Moreover, the growth in [7] was -58.7% (active); in test [8], -31.2% (active); in test [9], -9.12% (active); in test [10], -19.6% (active).
With `O=C(c1nc2ccccc2[nH]1)C1C(c2ccc(Cl)cc2)C2CC3CCCC[C@H]3N2[C@@]12C(=O)Nc1cc(Cl)ccc12` (stereo not given in full), the growth in test [1] is 39%; in [2], 16.8%; in test [3], 61.3%; in [4], 56%; in test [5], 24.4%; in test [6], 71.4%. Also, the growth is 32% in test [7], 35% in test [8], 73.2% in [9] and 50.5% in test [10].
Regarding `O=C(/C=C/c1ccc(F)cc1)c1ccc(NC(=O)N2CCN(c3cc4c(cc3F)c(=O)c(C(=O)O)cn4C3CC3)CC2)cc1`, the growth in test [1] was 71.9%; in test [2], 98.6%; in [3] it was 90.8%; in [4], 96.9%; in test [5], 98.2%; in test [6], 99.4%. Further, the growth was 89.5% in test [7], 97.6% in [8], 90.3% in [9] and 100% in test [10].
For `C[C@@H](Nc1ncnc2ccc(-c3cnc(N)nc3)cc12)c1ccc(F)cc1`, the growth in test [1] is 85.3%; in test [2] it was 83.6%; in [3], 78.1%; in [4] it was 44.6%; in test [5] it was 74.3%; in [6] it was 103%. Besides, the growth is 28.7% in test [7], 69.2% in test [8], 69.2% in test [9] and 86% in test [10].
In the case of `C=C(C)[C@@H]1CC[C@]2(C(=O)N3CCN(C)CC3)CC[C@]3(C)[C@H](CC[C@@H]4[C@@]5(C)CC[C@H](O)C(C)(C)[C@@H]5CC[C@]43C)[C@@H]12`, the growth in [1] was -19.9% (active); in [2], -40.1% (active); in test [3], -55% (active); in test [4] it was -13.8% (active); in [5], -79.6% (active); in [6], 125%. The growth was -72.6% (active) in test [7], -94% (active) in test [8], -46.1% (active) in [9] and -42.7% (active) in test [10].
For `C[C@H](c1nc2ccc(N)cc2[nH]1)[C@H]1CC[C@H]2[C@@H]3CCC4=CC(=O)CC[C@]4(C)[C@H]3CC[C@]12C`, the growth is 44.4% in test [1]; 64.5% in test [2]; 91.4% in test [3]; 102% in test [4]; 88.1% in test [5]; 91.2% in test [6]. For the same compound, the growth in [7] is 85.1%; in test [8] it was 91.5%; in [9], 87.3%; in test [10], 89%.
For the compound `COc1ccc2[nH]c(=O)c(CN3CCN(c4nccc(-c5ccc(Cl)cc5)n4)CC3)cc2c1`, the growth in test [1] was 70.3%; in [2] it was 73.6%; in test [3], 66%; in test [4], 98.5%; in [5] it was 71.4%; in test [6], 94.9%. In addition, the growth in [7] is 106%; in test [8] it was 100%; in test [9], 72.9%; in [10], 82.4%.
For the compound `CC(=O)[C@@H]1CC[C@]2(CO)CC[C@]3(C)[C@H](CC[C@@H]4[C@@]5(C)CCCNC(C)(C)[C@@H]5CC[C@]43C)[C@@H]12`, the growth in test [1] was 86.8%; in [2], 98.6%; in test [3] it was 105%; in test [4], 102%; in [5], 101%; in test [6], 122%. The growth in test [7] is 99.1%; in test [8] it was 97.2%; in test [9], 96.1%; in test [10], 96.4%.
For `O=C(CCN1CCCC1)Nc1ccc2c(Nc3ccc(F)cc3)c3ccccc3nc2c1`, the growth is -20.9% (active) in test [1]; -37.1% (active) in test [2]; 4.18% (active) in test [3]; 12.9% in test [4]; -16.1% (active) in test [5]; 38.4% in test [6]. The growth in [7] was 0.357% (active); in test [8], -31.5% (active); in test [9], 25.2%; in test [10], 33.8%.
Consider `c1ccc2cc(Cn3c(-c4cccc5ccccc45)[n+](Cc4ccc5ccccc5c4)c4c5ccccc5c5ccccc5c43)ccc2c1`, for which the growth in test [1] was -56% (active); in [2] it was -38.7% (active); in test [3] it was -67% (active); in test [4], -76.7% (active); in test [5], -80% (active); in [6] it was -79.4% (active). In addition, the growth is -71.8% (active) in test [7], -89.4% (active) in [8], -42.1% (active) in [9] and 17.7% in test [10].
For `Cc1cc(C(=O)/C=C/c2ccc[nH]2)ccc1-n1ccc(C(F)(F)F)n1`, the growth was 28.4% in test [1]; -40.1% (active) in test [2]; 85.6% in test [3]; 95.8% in [4]; 74.7% in test [5]; 129% in [6]. The growth is 92.3% in test [7], 4.46% (active) in test [8], 94.3% in test [9] and 89.3% in test [10].
`C=C(C)[C@@H]1CC[C@]2(C(=O)N3CCN(C)CC3)CC[C@]3(C)[C@H](CC[C@@H]4[C@@]5(C)C/C(=C/c6cccnc6)C(=O)C(C)(C)[C@@H]5CC[C@]43C)[C@@H]12`: the growth in test [1] is 19.9%; in test [2] it was 21.2%; in test [3] it was 56.2%; in test [4], 100%; in test [5], 49.2%; in test [6] it was 83.8%. Moreover, the growth in test [7] was 96%; in test [8] it was 57.5%; in test [9], 76.4%; in test [10], 64.2%.
Consider `COc1cccc2c1c1nc3cc(C)c(C)cc3nc1n2CCN(C)C`, for which the growth in test [1] is 3.48% (active); in [2] it was -8.21% (active); in test [3], 26.4%; in test [4] it was 28.7%; in test [5], 35%; in test [6], 39%. For the same compound, the growth in [7] is 5.59% (active); in test [8], 32.6%; in [9] it was 54.4%; in test [10], 25.1%.
Regarding `C#CCNC(=O)c1cccc2c1cc(C)n2-c1nc2c(c(NCc3ccccc3)n1)CCCC2`, the growth in test [1] was 6.53% (active); in test [2], 0.445% (active); in [3], 12.8%; in [4] it was 8.62% (active); in [5], -11.8% (active); in [6], 2.45% (active). For the same compound, the growth was -21.7% (active) in [7], -61.2% (active) in test [8], 8.06% (active) in test [9] and 1.28% (active) in test [10].
Take `Cc1ccc(/C=N/NC(=O)CSc2nc3ccccc3c(=O)n2Cc2ccc(S(N)(=O)=O)cc2)cc1`: the growth in test [1] is 49.4%; in [2] it was 95.1%; in test [3], 93.6%; in [4] it was 95.6%; in [5] it was 106%; in [6] it was 103%. In addition, the growth in test [7] was 96.2%; in test [8], 79.6%; in test [9], 88.5%; in test [10], 96.8%.
With `O=S(=O)(Nc1ccc(-n2cnc3cc(-c4ccc(O)cc4)ccc32)cc1)c1ccccc1`, the growth in test [1] was 78%; in [2] it was 69.1%; in test [3] it was 84.4%; in test [4], 111%; in test [5], 74.1%; in [6], 127%. Also, the growth in test [7] was 91.4%; in test [8], 95.8%; in test [9] it was 97.3%; in test [10], 91.9%.
In the case of `O=C(CCN1CCCC1)Nc1ccc2c(NCCc3ccccc3)c3ccccc3nc2c1`, the growth is -16.1% (active) in test [1]; -41.9% (active) in test [2]; 3.23% (active) in test [3]; 7.44% (active) in [4]; -24.6% (active) in [5]; -6.92% (active) in [6]. Further, the growth was -6.54% (active) in [7], -37.8% (active) in test [8], -25.1% (active) in [9] and 71.5% in [10].
`Cn1ccnc1C(=O)/C=C/c1ccc(CC(=O)Nc2ccc(F)cc2)cc1`: the growth in test [1] is 14.4%; in [2], 1.1% (active); in test [3], 12.7%; in [4] it was 65.5%; in [5] it was 30.3%; in test [6], 85.4%. Besides, the growth was 39.3% in test [7], 6.19% (active) in [8], 57.7% in test [9] and 21.7% in test [10].
With `COc1ccc(C(=O)C2C(C#N)C(C#N)C3C=Cc4ccccc4N32)cc1` (stereo not given), the growth in test [1] was 21.3%; in test [2] it was 29.9%; in [3] it was 27.6%; in test [4], 31.4%; in test [5], 46.4%; in test [6], 55.2%. Besides, the growth was 23.2% in [7], -11.9% (active) in test [8], 14.4% in [9] and -7.8% (active) in test [10].

(Values after PubChem BioAssay (NCI).)
